Reference: PubChem BioAssay (EPA / NIEHS)
Active and inactive are the calls of the source. How the source made its calls: active means hit-call score of the fitted dose curve at least 0.9, where 1 is the maximum; inconclusive means response in the unintended direction; inactive means score below 0.9.

test: Tanguay_ZF_120hpf_MORT_legacy: (Legacy) Oregon State University Tanguay Lab 120 Hour Post-fertilization zebrafish Assay for Mortality (AID 2283633)
Method: Tanguay_ZF_120hpf_legacy is a whole embryo, multiplexed endpoint assay using zebrafish larvae exposed for 120 hours post fertilization on a 96-well plate.Tanguay_ZF_120hpf_MORT_legacy is one of one assay component(s) measured or calculated from the Tanguay_ZF_120hpf_legacy assay. It is designed to make measurements of embryonic mortality as detected with brightfield microscopy of developing zebrafish embryos.Data from the assay component Tanguay_ZF_120hpf_MORT_legacy was analyzed into 1 assay endpoints. This assay endpoint, Tanguay_ZF_120hpf_MORT_legacy, was analyzed in the positive analysis fitting direction relative to DMSO as the negative control and baseline of activity. Using a type of viability reporter, gain-of-signal activity can be used to understand changes in developmentals as they relate to the whole embryo. To generalize the intended target to other relatable targets, this assay endpoint is annotated to the embryonic mortality intended target family, where the subfamily is embryonic mortality.
Zebrafish husbandry: Tropical 5D wild-type adult zebrafish were housed in at an approximate density of 1000 per 100 gallon tank at the Sinnhuber Aquatic Research Laboratory, Oregon State University, Corvallis, OR. Each tank was kept at standard laboratory conditions of 28C on a 14-h light/10-h dark photoperiod in fish water consisting of reverse osmosis water supplemented with a commercially available salt (Instant Ocean). Spawning funnels were placed into the tanks the night prior, and embryos were collected and staged. To increase bioavailability, the chorion was enzymatically removed using pronase (63.6mg/ml, >/= 3.5U/mg, Sigma-Aldrich: P5147) at 4 hours post fertilization (hpf) using a custom automated dechorionator.Chemical exposures: Six hpf dechorionated embryos were placed 1 embryo per well in a 96-well plate prefilled with 90 ul of EM using automated embryo placement systems (AEPS). Ten microliters of each row of dilution plate 2 was added to 2 exposure plates. The final DMSO concentration used was 0.64% (vol/vol). Thirty-two embryos were also exposed to 5uM trimethyltin chloride (positive control). Plates were sealed to prevent evaporation and foil covered to reduce light exposure and kept in a 28C incubator. Embryos were statically exposed until 120 hpf. At 24 hpf, embryos were assessed for photomotor response using a custom photomotor response analysis tool (PRAT) and for developmental toxicity endpoints (MO24: mortality at 24 hpf, DP: developmental progression, SM: spontaneous movement, and NC: notochord distortion). At 120 hpf, locomotor activity was measured using Viewpoint Zebralab and assessed for 18 endpoints. Zebrafish acquisition and analysis program (ZAAP), a custom program designed to inventory, acquire, and manage zebrafish data, was used to collect developmental endpoints as either present or absent (i.e., binary responses were recorded). If mortality occurred for an embryo (at either 24 or 120 hpf), the non-mortality endpoints were not measured.

| Compound | outcome | AC50 |
| --- | --- | --- |
| O=C(O)c1cccc(Oc2ccccc2)c1 | inactive |  |
| CC(C)CCCCCCOC(=O)c1ccc(C(=O)OCCCCCCC(C)C)c(C(=O)OCCCCCCC(C)C)c1 | inactive |  |
| Cc1ccc(C)c(O)c1 | inactive |  |
| Cn1c(=O)c2c(ncn2C)n(C)c1=O | inactive |  |
| CC(=O)c1ccc2c(c1)[C@H](NC(=O)c1ccc(F)cc1)[C@@H](O)C(C)(C)O2 | inactive |  |
| Cc1ccc(N)cc1O | inactive |  |
| CC(C)=CCCC(C)=CC=O | inactive |  |
| CN(C)c1ccc(Cc2ccc(N(C)C)cc2)cc1 | inactive |  |
| CC(C)CCCCCCCOC(=O)CCCCC(=O)OCCCCCCCC(C)C | inactive |  |
| Cc1ccc(O)cc1 | inactive |  |
| CC(C)=CCC/C(C)=C/CO | inactive |  |
| NC(=O)NO | inactive |  |
| CC(=O)OCCC(C)C | inactive |  |
| Nc1cccc(N)c1 | inactive |  |
| O=C(O)CCN(C1(C(=O)NO)CCCC1)S(=O)(=O)c1ccc(Oc2ccc(F)cc2)cc1 | inactive |  |
| CCOC(=O)CC(CC(=O)OCC)(OC(C)=O)C(=O)OCC | inactive |  |
| CN(C)c1ccc(N=NS(=O)(=O)O)cc1 | inactive |  |
| C1=CCCC=CCCC=CCC1 | inactive |  |
| Cn1c(=O)cc(Oc2ccc(F)cc2F)c2cnc(NCC(C)(C)O)nc21 | inactive |  |
| Cn1cnc([N+](=O)[O-])c1Sc1ncnc2nc[nH]c12 | inactive |  |

| Compound | outcome | AC50 |
| --- | --- | --- |
| CNS(=O)(=O)c1cc(C(=O)N2CCC(CCN3C4CCC3CC(n3c(C)nc5ccccc53)C4)(c3cccc(F)c3)CC2)c(Cl)cc1F (stereo not given) | inactive |  |
| CCCCCCCCO | inactive |  |
| CCOC(=O)c1ccc(C2CCC(NC[C@H](O)COc3ccc(O)c(NS(C)(=O)=O)c3)CC2)cc1 (stereo not given in full) | inactive |  |
| CCn1nc(Cc2ccccc2)cc1C1CCN(C[C@H]2C[C@H](N(C)[C@@H](C(=O)O)C(C)C)C[C@@H]2c2cccc(F)c2)CC1 | inactive |  |
| On1ccccc1=S | inactive |  |
| O=C(NS(=O)(=O)/C=C/c1ccccc1)c1ccc(F)cc1Cl | inactive |  |
| CC[C@H]1CC[C@H](NCc2cc3c(cc2OC)[C@H]2C[C@H]2C(=O)N3C)[C@H](c2ccccc2)N1 | inactive |  |
| CCOC(=O)COc1ccc2c(c1)CC(NCC(O)c1cccc(Cl)c1)CC2 (stereo not given) |  | 15.6 µM (active) |
| O=C(CCCCCCCCc1cccnc1)N1CCC(C=C(c2ccccc2)c2ccccc2)CC1 | inactive |  |
| CC1(C)C(=O)N(Br)C(=O)N1Br | inactive |  |
| COCCOc1cc2cc(C(=O)NC3CCN(C(C)C)CC3)n(CC(=O)Nc3ccc(Cl)cn3)c2cn1 | inactive |  |
| CCCC(=O)OCC | inactive |  |
| CC(=O)OC[C@H]1O[C@@](COC(C)=O)(O[C@H]2O[C@H](COC(C)=O)[C@@H](OC(C)=O)[C@H](OC(C)=O)[C@H]2OC(C)=O)[C@@H](OC(C)=O)[C@@H]1OC(C)=O | inactive |  |
| CCCCCCCCCCCCc1ccccc1 | inactive |  |
| Fc1ccccc1[C@@H](F)COC1CCC(Nc2ncnc3[nH]ncc23)CC1 (stereo not given in full) | inactive |  |
| Nc1nc2ncc(CNc3ccc(C(=O)N[C@@H](CCC(=O)O)C(=O)O)cc3)nc2c(=O)[nH]1 | inactive |  |
| COCCOCCOCCOC | inactive |  |
| O=C(O)c1cccc(N(Cc2cccnc2)c2ccc(OC(F)F)c(OC(F)F)c2)c1 | inactive |  |
| CCCCC(CC)COC(=O)c1ccc(C(=O)OCC(CC)CCCC)cc1 (stereo not given) | inactive |  |
| CCCCC(CC)COC(=O)CCCCCCCCC(=O)OCC(CC)CCCC (stereo not given) | inactive |  |
